Experimental data taken from PubChem BioAssay AID1159580 (chemical genetic matrix, 2015).
Several values for one entry are separate records, joined by “and”; a condition that tells them apart may be missing. Identical values can stand only once. Screen size: about 5,500 compounds; about 2,000 (36%) were called active. About 18% were inconclusive and are not listed. No stated cut-off is given here; in the data, active means normalized growth mostly below about 0.91 (no sharp cut-off); inconclusive means no clear call, values can overlap the other calls; inactive means mostly above about 0.92. This is one part of the list.

Test: chemical genetic growth profiling, strain panel (AID 1159580);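 further: tested at 20 µM; growth read once vehicle control cultures reached saturation at 30 °C; 1 = growth at the plate median or of vehicle wells; lower values mean less growth of the strain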
Conditions: S. cerevisiae deletion strains, growth OD

Measured: normalized growth

COc1ccc(C2CC(=O)c3ccc(OC)cc3O2)cc1 (centres undefined)
inactive: locus YAL021C, strain ccr4, hits give low values 0.953 | locus YAL026C, strain drs2, hits give low values 0.939 | locus YAL030W, strain snc1, hits give low values 0.954 | locus YBL061C, strain skt5, hits give low values 0.948 | locus YBR023C, strain chs3, hits give low values 0.915 | locus YBR171W, strain sec66, hits give low values 0.936 | locus YBR229C, strain ROT2, hits give low values 0.963 | locus YBR231C, strain swc5, hits give low values 0.921 | locus YBR279W, strain paf1, hits give low values 0.95 | locus YCL011C, strain gbp2, hits give low values 0.928 | locus YCL016C, strain dcc1, hits give low values 0.939 | locus YCL029C, strain bik1, hits give low values 0.923 | locus YCL061C, strain MRC1, hits give low values 0.932 | locus YCL069W, strain vba3, hits give low values 0.961 | locus YCR088W, strain abp1, hits give low values 0.957 | locus YDL005C, strain med2, hits give low values 0.96 | locus YDL035C, strain GPR1, hits give low values 0.872 | locus YDL040C, strain nat1, hits give low values 0.956 | locus YDL101C, strain DUN1, hits give low values 0.9 | locus YDL185W, strain tfp1, hits give low values 0.938 | locus YDR001C, strain nth1, hits give low values 0.951 | locus YDR069C, strain doa4, hits give low values 0.953 | locus YDR101C, strain arx1, hits give low values 0.93 | locus YDR137W, strain rgp1, hits give low values 0.966 | locus YDR159W, strain sac3, hits give low values 0.929 | locus YDR297W, strain sur2, hits give low values 0.948 | locus YDR334W, strain swr1, hits give low values 0.961 | locus YDR335W, strain msn5, hits give low values 0.953 | locus YDR388W, hits give low values 0.955 | locus YEL003W, strain gim4, hits give low values 0.94 | locus YEL037C, strain rad23, hits give low values 0.962 | locus YEL061C, strain CIN8 (second series), hits give low values 0.967 | locus YER015W, strain faa2, hits give low values 0.96 | locus YER016W, strain bim1, hits give low values 0.963 | locus YER110C, hits give low values 0.937 | locus YER111C, strain swi4, hits give low values 0.959 | locus YER155C, strain BEM2, hits give low values 0.979 | locus YFR010W, strain ubp6, hits give low values 0.954 | locus YGL078C, strain dbp3, hits give low values 0.958 | locus YGL167C, strain pmr1, hits give low values 0.938 | locus YGL173C, strain kem1, hits give low values 0.931 | locus YGL227W, strain vid30, hits give low values 0.959 | locus YHR013C, strain ard1, hits give low values 0.866 | locus YHR027C, strain rpn1, hits give low values 0.965 | locus YHR079C, strain IRE1 (second series), hits give low values 0.97 | locus YHR079C, strain IRE1, hits give low values 0.878 | locus YHR094C, strain hxt1, hits give low values 0.956 | locus YHR200W, strain rpn10, hits give low values 0.929 | locus YIL073C, strain SPO22, hits give low values 0.772 | locus YIL125W, strain kgd1, hits give low values 0.94 | locus YJL092W, strain hpr5, hits give low values 0.957 | locus YJL095W, strain BCK1 (second series), hits give low values 0.927 | locus YJL115W, strain asf1, hits give low values 0.954 | locus YJL129C, strain trk1, hits give low values 0.992 | locus YJL134W, strain LCB3, hits give low values 0.975 | locus YJL154C, strain vps35, hits give low values 0.977 | locus YJL168C, strain set2, hits give low values 0.95 | locus YJL187C, strain SWE1 (second series), hits give low values 0.868 | locus YJL187C, strain SWE1, hits give low values 0.948 | locus YJR043C, strain POL32, hits give low values 0.861
active: locus YBR009C, strain hhf1, hits give low values 0.854 | locus YBR021W, strain FUR4, hits give low values 0.805 | locus YDL074C, strain BRE1, hits give low values 0.689 | locus YDL192W, strain arf1, hits give low values 0.891 | locus YDR162C, strain NBP2, hits give low values 0.74 | locus YDR195W, strain ref2 1.19 [resistant] | locus YDR318W, strain mcm21, hits give low values 0.906 | locus YDR392W, strain spt3, hits give low values 0.538 | locus YDR502C, strain sam2, hits give low values 0.882 | locus YEL061C, strain CIN8, hits give low values 0.905 | locus YER155C, strain BEM2 (second series), hits give low values 0.683 | locus YER167W, strain BCK2, hits give low values 0.89 | locus YGL086W, strain mad1, hits give low values 0.898 | locus YGL240W, strain doc1, hits give low values 0.786 | locus YGL248W, strain PDE1, hits give low values 0.843 | locus YGL253W, strain hxk2, hits give low values 0.891 | locus YGR135W, strain pre9, hits give low values 0.857 | locus YGR229C, strain SMI1, hits give low values 0.504 | locus YGR252W, strain gcn5, hits give low values 0.628 | locus YHR030C, strain SLT2, hits give low values 0.744 and 0.843 | locus YHR129C, strain ARP1, hits give low values 0.882 | locus YHR142W, strain chs7, hits give low values 0.842 | locus YIL066C, strain RNR3, hits give low values 0.793 | locus YIR030C, strain dcg1, hits give low values 0.92 | locus YJL095W, strain BCK1, hits give low values 0.523 and 0.838 | locus YJL164C, strain tpk1, hits give low values 0.898 | locus YJL166W, strain qcr8, hits give low values 0.859 | locus YJR066W, strain TOR1, hits give low values 0.805 | locus YKL009W, strain mrt4, hits give low values 0.862
